PubChem BioAssay (Tox21)
“And” between values parts separate entries of the source, which are not always exact repeats. Equal entries are not always repeated. Records with an inconclusive call do not appear. Some compounds were tested as several samples or in several runs, with calls that do not always agree. The source made the active and inactive calls. Unless noted, calls follow the shape of the dose curve; as a rule, active = well fitted curve in the direction sought with a large enough effect in the repeat runs; inconclusive = weak or mixed curves; inactive = no such curve, though single readings can be large; an effect the other way counts as inactive or inconclusive.

Assays:
[1] = molecular target: Thyrotropin receptor (Homo sapiens) (UniProt P16473); assay: qHTS assay to identify small molecule antagonists of the thyroid stimulating hormone receptor (TSHR) signaling pathway (AID 1259385; calls by dose curve; also: nearly all actives have a fitted effect of over 20% in size)
How it was run: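 Antagonist mode: compound-treated TSHR-expressing HEK293 cells were stimulated with 1.5 ng/mL TSH (final) in presence of Ro20-1724 for 30 min at RT. HTRF cAMP detection after 1 h; each compound tested at 15 concentrations, triplicate.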

[2] = qHTS assay to identify small molecule agonists of the estrogen receptor alpha (ER-alpha) signaling pathway in the presence of an antagonist - cell viability counter screen (AID 1259386);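 also: series mostly up to about 92 µM; cells exposed to compounds for 22 h at 37 °C before the viability read; nearly all actives have a fitted effect of over 30% in size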
How it was run: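 Steps: 5-day stripped-FBS culture; seed and incubate 24hr; add ICI-182,780 (10.0nM final); pin 15-point compound titration; incubate 22hr at 37C; add CellTiter-Fluor at 21hr; read fluorescence.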

[3] = molecular target: Progesterone receptor (Homo sapiens) (UniProt P06401); assay: qHTS assay to identify small molecule agonists of the progesterone receptor (PR) signaling pathway (AID 1346784; calls by dose curve; also: nearly all actives have a fitted effect of over 30% in size)
How it was run: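 HEK 293T PR-UAS-bla reporter cells, 2% charcoal-stripped FBS; 6 hr settle at 37C/5% CO2, compound (DMSO) 16 hr, LiveBLAzer B/G FRET substrate 2 hr RT, fluorescence intensity read.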

[4] = molecular target: Progesterone receptor (Homo sapiens) (UniProt P06401); assay: qHTS assay to identify small molecule antagonists of the progesterone receptor (PR) signaling pathway (AID 1346795; active = well fitted inhibition curve with a large enough effect in the signal ratio in the repeat runs, not every such curve was filed as active; the % refers to the signal ratio; also: potency is read from the fitted curve at half-maximal effect)
How it was run: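 Beta-lactamase reporter, HEK293T PR-UAS-bla line; 2% charcoal-stripped FBS; 6 hr pre-incubation, 37C/5% CO2. Compound + R5020 1 nM final, 16 hr. LiveBLAzer B/G FRET substrate, 2 hr RT; fluorescence intensity read.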

[5] = qHTS assay to identify small molecule antagonists of the progesterone receptor (PR) signaling pathway - cell viability counter screen (AID 1346798); also: series mostly up to about 92 µM; nearly all actives have a fitted effect of over 50% in size
How it was run: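 Luminescence readout (CellTiter-Glo, 30 min, RT) of viability in PR-UAS-bla HEK293T cells exposed to compound and R5020 agonist for 16 hr at 37C, 5% CO2; run in the same wells as the beta-lactamase reporter read.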

[6] = qHTS assay to identify small molecule agonists of the progesterone receptor (PR) signaling pathway - cell viability counter screen (AID 1346799; calls by dose curve; also: nearly all actives have a fitted effect of over 45% in size; also: potency is read from the fitted curve at half-maximal effect)
How it was run: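 HEK293T PR-UAS-bla, 3,000 cells/well, 2% charcoal-stripped FBS; 6 h settle, compound 16 h at 37C/5% CO2; LiveBLAzer 2 h RT, then CellTiter-Glo 30 min RT, luminescence read.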

[7] = qHTS assay to identify small molecule antagonists of the TGF-beta/Smad signaling pathway - cell viability counter screen (AID 1346824); also: nearly all actives have a fitted effect of over 50% in size
How it was run: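 Cytotoxicity counter-screen run in the same wells as the beta-lactamase Smad reporter read: CellTiter-Glo luminescence after 30 min at room temperature. HEK 293T SBE-bla cells had 5 hr compound exposure at 37 C with TGF-beta1 (0.25 ng/mL stock).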

[8] = qHTS assay to identify small molecule agonists of the TGF-beta/Smad signaling pathway - cell viability counter screen (AID 1346829); also: top concentration of the series differs between compounds; nearly all actives have a fitted effect of over 45% in size
How it was run: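 Same-well cytotoxicity: CellTiter-Glo added after the 2 hr room-temperature beta-lactamase substrate step, luminescence measured 30 min later; cells had 5 hr of compound at 37 C.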

[9] = qHTS assay to identify small molecule agonists of the TGF-beta/Smad signaling pathway (AID 1346859; active = well fitted activation curve with a large enough effect in the signal ratio in the repeat runs, not every such curve was filed as active; the % refers to the signal ratio; also: series mostly up to about 77 µM)
How it was run: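 Read-out: fluorescence at 460 and 530 nm (405 nm excitation) after a 2 hr room-temperature incubation with beta-lactamase FRET substrate. SBE-bla HEK 293T cells had been treated with test compounds for 5 hr at 37 C.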

[10] = molecular target: Thyrotropin-releasing hormone receptor (Homo sapiens) (UniProt P34981); assay: qHTS assay to identify small molecule antagonists of the thyrotropin-releasing hormone receptor (TRHR) signaling pathway (AID 1346877; active = well fitted inhibition curve with a large enough effect in the repeat runs, not every such curve was filed as active; also: series mostly up to about 51 µM)
How it was run: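 Human TRHR in HEK293 cells; inhibition of the intracellular calcium rise triggered by 1 nM TRH was followed by fluorescence over 3 min. Compounds were run at 15 concentrations, three replicates each.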

[11] = Human pregnane X receptor (PXR) small molecule agonists, qHTS cell viability counter screen (AID 1346977); also: nearly all actives have a fitted effect of over 50% in size
How it was run: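 Fluorescence read-out (CellTiter-Fluor) of viability in PXR-Luc HepG2 cells, multiplexed with the luciferase agonist read. Compounds in DMSO added after 5hr plating; 24hr total exposure at 37C, 5% CO2.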

[12] = Caspase-3/7 induction in HepG2 cells by small molecules, qHTS assay (AID 1346978); also: nearly all actives have a fitted effect of over 15% in size
How it was run: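 Caspase-3/7 induction was measured by Caspase-Glo 3/7 luminescence (30 min, room temperature) after a 17 hr compound exposure of wild-type HepG2 cells seeded at 2,000 per well and pre-incubated 5 hr.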

[13] = Caspase-3/7 induction in CHO-K1 cells by small molecules, qHTS cell viability counter screen (AID 1346979); also: nearly all actives have a fitted effect of over 35% in size; also: potency is read from the fitted curve at half-maximal effect
How it was run: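 CHO-K1 wt, 1,500 cells/well; 5hr pre-incubation 37C/5% CO2; compound pin transfer (DMSO); 16hr exposure; CellTiter-Fluor added, 1hr, fluorescence read.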

[14] = Caspase-3/7 induction in CHO-K1 cells by small molecules, qHTS assay (AID 1346980); also: nearly all actives have a fitted effect of over 15% in size
How it was run: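 Luminescent Caspase-Glo 3/7 read (30min, room temperature) quantified apoptosis induction. Cells were wild-type CHO-K1, treated with compound for 17hr at 37 C and 5% CO2.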

[15] = Caspase-3/7 induction in HepG2 cells by small molecules, qHTS cell viability counter screen (AID 1346981); also: series mostly up to about 92 µM; nearly all actives have a fitted effect of over 30% in size
How it was run: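 The parent HepG2 line is plated at 2,000 cells per well and rested 5 hr before compound pinning from DMSO stocks. Following a 16-hr treatment at 37 C, a fluorogenic live-cell substrate (CellTiter-Fluor) reports viability after 1 hr.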

[16] = molecular target: Thyrotropin-releasing hormone receptor (Homo sapiens) (UniProt P34981); assay: qHTS assay to identify small molecule agonists of the thyrotropin-releasing hormone receptor (TRHR) signaling pathway (AID 1346891; calls by dose curve;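 also: HEK293 cells expressing TRHR with calcium dye readout; series mostly up to about 58 µM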)
How it was run: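 HEK293/TRHR cells, 1500 per well, 18 h 37 °C; Ca dye 2 h 37 °C; pin-tool compound addition (agonist mode); kinetic fluorescence 3 min, 1 s reads; 15 concentrations, triplicate.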

[17] = molecular target: Nuclear receptor subfamily 1 group I member 2 (Rattus norvegicus) (UniProt Q9R1A7); assay: Rat pregnane X receptor (rPXR) activation by small molecules, qHTS assay (AID 1346983); conditions: rPXR luciferase reporter cells, One-Glo luminescence, 24 h; max activation: stronger effect = higher value; also: nearly all actives have a fitted effect of over 20% in size
How it was run: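 Luminescent readout (One-Glo luciferase, 30 min room temperature) followed 24 hr compound treatment at 37 C of rPXR cells plated 2,000 per well and preincubated 5hr; qHTS format with compounds delivered in DMSO.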

[18] = molecular target: Nuclear receptor subfamily 1 group I member 2 (Homo sapiens) (UniProt O75469); assay: Human pregnane X receptor (PXR) small molecule agonists, qHTS assay (AID 1346982); also: nearly all actives have a fitted effect of over 35% in size; also: potency is read from the fitted curve at half-maximal effect
How it was run: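 After plating in 5% charcoal-stripped FBS and a 5 hr rest, PXR-Luc HepG2 cells received compounds in DMSO. Following 24 hr at 37 C, ONE-Glo was added and light output read.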

[19] = molecular target: Nuclear receptor subfamily 1 group I member 2 (Homo sapiens) (UniProt O75469); assay: CYP3A4 induction through human pregnane X receptor (PXR) by small molecules, qHTS assay (AID 1346984); also: nearly all actives have a fitted effect of over 40% in size
How it was run: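 Human PXR activation is tracked via CYP3A4 promoter-luciferase in DPX-2 (HepG2) cells. Compounds treat cells for 24hr at 37C, and luminescence is read after One-Glo.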

[20] = molecular target: Nuclear receptor subfamily 1 group I member 2 (Homo sapiens) (UniProt O75469); assay: Human pregnane X receptor (PXR) activation by small molecules, qHTS assay (AID 1346985); also: nearly all actives have a fitted effect of over 40% in size
How it was run: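 DPX-2 cells (HepG2 co-transfected with a PXR response element and a CYP3A4-promoter luciferase construct) were seeded at 2,000 per well, rested 5 hr at 37C, then exposed to DMSO-dissolved compounds for 24 hr. Activation was read as luciferase luminescence.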
% is scaled to controls: 0 for no effect and ±100 for the full control effect.

Sequence of Thyrotropin receptor (Homo sapiens) (P16473 whole entry, looked up): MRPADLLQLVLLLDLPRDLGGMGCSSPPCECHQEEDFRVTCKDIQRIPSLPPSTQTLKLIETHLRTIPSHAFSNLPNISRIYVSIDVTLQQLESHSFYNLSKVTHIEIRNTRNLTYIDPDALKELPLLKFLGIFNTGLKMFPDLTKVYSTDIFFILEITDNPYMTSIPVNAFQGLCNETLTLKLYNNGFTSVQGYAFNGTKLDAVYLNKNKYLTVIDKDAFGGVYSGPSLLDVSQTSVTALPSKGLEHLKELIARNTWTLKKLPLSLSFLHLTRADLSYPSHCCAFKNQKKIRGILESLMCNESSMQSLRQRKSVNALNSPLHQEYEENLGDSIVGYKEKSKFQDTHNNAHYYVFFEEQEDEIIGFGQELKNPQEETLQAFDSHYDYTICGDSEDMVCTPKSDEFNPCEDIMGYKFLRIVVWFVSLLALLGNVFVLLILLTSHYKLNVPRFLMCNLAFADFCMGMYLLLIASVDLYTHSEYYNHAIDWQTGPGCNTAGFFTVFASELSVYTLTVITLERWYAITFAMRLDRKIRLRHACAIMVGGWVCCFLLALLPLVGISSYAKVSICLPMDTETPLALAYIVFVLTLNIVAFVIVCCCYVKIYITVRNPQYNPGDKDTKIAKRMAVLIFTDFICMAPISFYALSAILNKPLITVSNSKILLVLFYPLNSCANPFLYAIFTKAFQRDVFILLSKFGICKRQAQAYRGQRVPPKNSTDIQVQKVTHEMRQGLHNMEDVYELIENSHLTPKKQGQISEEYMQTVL
Sequence of Thyrotropin-releasing hormone receptor (Homo sapiens) (P34981 whole entry, looked up): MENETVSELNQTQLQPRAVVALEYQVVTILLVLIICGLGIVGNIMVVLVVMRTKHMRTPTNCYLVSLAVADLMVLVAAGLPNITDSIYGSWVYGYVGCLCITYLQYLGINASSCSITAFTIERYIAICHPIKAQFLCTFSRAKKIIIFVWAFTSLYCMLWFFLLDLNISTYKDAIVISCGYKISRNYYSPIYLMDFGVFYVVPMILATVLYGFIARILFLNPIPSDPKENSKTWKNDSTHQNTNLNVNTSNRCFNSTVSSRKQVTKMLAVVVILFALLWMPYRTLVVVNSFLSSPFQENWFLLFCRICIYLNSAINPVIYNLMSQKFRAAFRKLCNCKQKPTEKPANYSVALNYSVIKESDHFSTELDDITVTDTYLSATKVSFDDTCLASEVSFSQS
Sequence of Progesterone receptor (Homo sapiens) (P06401 whole entry, looked up): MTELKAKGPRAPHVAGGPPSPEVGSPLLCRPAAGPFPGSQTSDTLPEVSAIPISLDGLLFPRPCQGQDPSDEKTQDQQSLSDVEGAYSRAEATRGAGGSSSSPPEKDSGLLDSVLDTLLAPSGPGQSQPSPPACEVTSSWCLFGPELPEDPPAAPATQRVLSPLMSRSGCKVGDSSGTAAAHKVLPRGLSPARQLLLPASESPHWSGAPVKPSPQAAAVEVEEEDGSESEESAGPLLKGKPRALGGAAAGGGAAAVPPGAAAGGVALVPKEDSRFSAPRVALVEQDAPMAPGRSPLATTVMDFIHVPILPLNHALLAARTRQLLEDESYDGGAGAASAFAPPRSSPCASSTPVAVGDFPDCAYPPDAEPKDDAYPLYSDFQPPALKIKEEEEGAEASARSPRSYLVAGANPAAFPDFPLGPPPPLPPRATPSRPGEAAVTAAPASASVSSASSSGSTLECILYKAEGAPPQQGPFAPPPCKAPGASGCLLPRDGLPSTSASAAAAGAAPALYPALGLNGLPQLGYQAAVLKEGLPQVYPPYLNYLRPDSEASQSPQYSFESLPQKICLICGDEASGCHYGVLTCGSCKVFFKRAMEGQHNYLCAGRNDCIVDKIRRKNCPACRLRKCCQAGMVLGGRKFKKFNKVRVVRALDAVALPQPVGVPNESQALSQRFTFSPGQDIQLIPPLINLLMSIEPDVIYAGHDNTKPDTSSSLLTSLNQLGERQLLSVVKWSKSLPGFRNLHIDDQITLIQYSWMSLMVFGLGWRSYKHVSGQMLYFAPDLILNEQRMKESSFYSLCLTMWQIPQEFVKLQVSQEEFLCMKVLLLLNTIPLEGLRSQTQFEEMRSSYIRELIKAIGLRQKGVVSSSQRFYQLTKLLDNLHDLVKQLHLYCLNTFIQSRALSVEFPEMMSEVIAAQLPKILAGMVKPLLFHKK
Sequence of Nuclear receptor subfamily 1 group I member 2 (Rattus norvegicus) (Q9R1A7 whole entry, looked up): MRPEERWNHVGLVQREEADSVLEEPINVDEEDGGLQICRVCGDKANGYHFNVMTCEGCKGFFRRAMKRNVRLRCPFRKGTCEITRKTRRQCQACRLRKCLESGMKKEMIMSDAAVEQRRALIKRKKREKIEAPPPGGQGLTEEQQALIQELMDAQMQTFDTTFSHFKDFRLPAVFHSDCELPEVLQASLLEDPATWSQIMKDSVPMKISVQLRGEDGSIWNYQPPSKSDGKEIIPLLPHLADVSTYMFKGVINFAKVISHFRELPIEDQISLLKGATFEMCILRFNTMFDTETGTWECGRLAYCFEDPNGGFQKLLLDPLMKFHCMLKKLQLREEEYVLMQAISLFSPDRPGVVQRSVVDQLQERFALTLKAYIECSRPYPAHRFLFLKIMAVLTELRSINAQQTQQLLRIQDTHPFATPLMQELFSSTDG
Sequence of Nuclear receptor subfamily 1 group I member 2 (Homo sapiens) (O75469 whole entry, looked up): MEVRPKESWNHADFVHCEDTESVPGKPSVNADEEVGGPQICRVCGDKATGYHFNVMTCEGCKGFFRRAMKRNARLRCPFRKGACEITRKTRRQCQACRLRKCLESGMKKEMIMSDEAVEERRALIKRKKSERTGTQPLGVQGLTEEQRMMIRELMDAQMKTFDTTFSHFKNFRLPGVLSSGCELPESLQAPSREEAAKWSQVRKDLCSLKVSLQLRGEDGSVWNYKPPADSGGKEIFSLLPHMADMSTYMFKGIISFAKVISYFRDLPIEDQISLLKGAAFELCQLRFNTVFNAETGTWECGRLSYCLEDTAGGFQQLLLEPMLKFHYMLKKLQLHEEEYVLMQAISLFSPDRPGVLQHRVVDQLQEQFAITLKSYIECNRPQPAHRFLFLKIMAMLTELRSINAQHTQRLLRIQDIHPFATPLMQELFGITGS

Nc1ccc(S(N)(=O)=O)cc1
inactive: Potency [1] | Potency [2] | Potency [3] | Potency [4] | Potency [5] | Potency [6] | Potency [7] | Potency [8] | outcome [9] | Potency [10] | Potency [11] | Potency [12] | Potency [14] | Potency [15]
48.8 µM (active) and inactive: Potency [13]

O=C1NS(=O)(=O)c2ccccc21
inactive: Potency [1] | Potency [2] | Potency [3] | Potency [4] | Potency [5] | Potency [6] | Potency [7] | Potency [8] | outcome [9] | Potency [10] | Potency [16] | Potency [11] | Potency [12] | Potency [13] | Potency [14] | Potency [15] | max activation [17] -1.81%

Cc1cccc(C)c1
inactive: Potency [1] | Potency [2] | Potency [3] | Potency [4] | Potency [5] | Potency [6] | Potency [7] | Potency [8] | outcome [9] | Potency [10] | Potency [11] | Potency [12] | Potency [13] | Potency [14] | Potency [15] | Potency [18]

Cc1ncc([N+](=O)[O-])n1C
inactive: Potency [1] | Potency [2] | Potency [3] | Potency [4] | Potency [5] | Potency [6] | Potency [7] | Potency [8] | outcome [9] | Potency [10] | Potency [11] | Potency [12] | Potency [13] | Potency [14] | Potency [15] | Potency [18]

NC(CO)(CO)CO
inactive: Potency [1] | Potency [2] | Potency [3] | Potency [4] | Potency [5] | Potency [6] | Potency [7] | Potency [8] | outcome [9] | Potency [10] | Potency [11] | Potency [12] | Potency [13] | Potency [14] | Potency [15] | Potency [18] | max activation [17] -3.86% | Potency [19] | outcome [20]

CCOc1ccc(NC(C)=O)cc1
inactive: Potency [1] | Potency [2] | Potency [3] | Potency [4] | Potency [5] | Potency [6] | Potency [7] | Potency [8] | outcome [9] | Potency [10] | Potency [11] | Potency [12] | Potency [13] | Potency [14] | Potency [15] | Potency [18]

CCCCC1(COC(=O)CCC(=O)O)C(=O)N(c2ccccc2)N(c2ccccc2)C1=O
inactive: Potency [1] | Potency [2] | Potency [3] | Potency [4] | Potency [5] | Potency [6] | Potency [7] | Potency [8] | outcome [9] | Potency [10] | Potency [11] | Potency [12] | Potency [13] | Potency [14] | Potency [15]

CN(C)CCOC(c1ccccc1)c1ccccc1
54.8 µM (active) and inactive: Potency [18]
inactive: Potency [1] | Potency [2] | Potency [3] | Potency [4] | Potency [5] | Potency [6] | Potency [7] | Potency [8] | outcome [9] | Potency [10] | Potency [11] | Potency [12] | Potency [13] | Potency [14] | Potency [15]

NC1CCCCC1
inactive: Potency [1] | Potency [2] | Potency [3] | Potency [4] | Potency [5] | Potency [6] | Potency [7] | Potency [8] | outcome [9] | Potency [10] | Potency [11] | Potency [12] | Potency [13] | Potency [14] | Potency [15] | Potency [18]

CCCCOC(=O)c1ccc(O)cc1
31 µM (active) and inactive: Potency [13]
active: Potency [4] 27.6 µM and 27.3 µM and 26.6 µM
inactive: Potency [1] | Potency [2] | Potency [3] | Potency [5] | Potency [6] | Potency [7] | Potency [8] | outcome [9] | Potency [10] | Potency [11] | Potency [12] | Potency [14] | Potency [15]
69.4 µM (active) and inactive: Potency [18]

CCCc1cc(=O)[nH]c(=S)[nH]1
inactive: Potency [1] | Potency [2] | Potency [3] | Potency [4] | Potency [5] | Potency [6] | Potency [7] | Potency [8] | outcome [9] | Potency [10] | Potency [16] | Potency [11] | Potency [12] | Potency [13] | Potency [14] | Potency [15] | Potency [18] | max activation [17] -3.01% | Potency [19] | outcome [20]

CC(=O)C(=O)O
inactive: Potency [1] | Potency [2] | Potency [3] | Potency [4] | Potency [5] | Potency [7] | Potency [8] | outcome [9] | Potency [11] | Potency [12] | Potency [13] | Potency [14] | Potency [15] | Potency [18]
inactive and 34.4 µM (active): Potency [6]

Cc1ncc([N+](=O)[O-])n1CCO
inactive: Potency [1] | Potency [2] | Potency [3] | Potency [4] | Potency [5] | Potency [6] | Potency [7] | Potency [8] | outcome [9] | Potency [10] | Potency [16] | Potency [11] | Potency [12] | Potency [13] | Potency [14] | Potency [15] | Potency [18]

NS(=O)(=O)c1cc2c(cc1Cl)NCNS2(=O)=O
inactive: Potency [1] | Potency [2] | Potency [3] | Potency [4] | Potency [5] | Potency [6] | Potency [7] | Potency [8] | outcome [9] | Potency [10] | Potency [11] | Potency [12] | Potency [13] | Potency [14] | Potency [15] | Potency [18]

O=C1NC(=O)C(c2ccccc2)(c2ccccc2)N1
inactive: Potency [1] | Potency [2] | Potency [3] | Potency [4] | Potency [5] | Potency [6] | Potency [7] | Potency [8] | outcome [9] | Potency [10] | Potency [11] | Potency [12] | Potency [13] | Potency [14] | Potency [15]
